According to PubChem BioAssay:
Activity calls are given as the source filed them.

What was measured:
[1] = adipocyte viability effects, profiling panel, cell-based, 3T3-L1 adipocytes, calcein-AM fluorescence, 48 h, basal (AID 1163); conditions: 3T3-L1 adipocytes viability, higher = more signal
[2] = HepG2 cell viability effects, profiling panel, calcein-AM fluorescence, 48 h, basal (AID 1164); conditions: higher = more signal
[3] = MM1S cell viability effects, profiling panel, calcein-AM fluorescence, 48 h, basal (AID 1165); conditions: higher = more signal;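 also: viability of MM1S multiple myeloma cells under basal unstimulated conditions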
[4] = basal RPMI8226 viability, no added stimulus, profiling panel, cell-based, calcein-AM fluorescence, 48 h, PK04 Diversity Set (AID 1166); conditions: RPMI8226 myeloma viability, higher = more signal;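 also: cells grown under basal conditions without added stimulus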
[5] = basal HepG2 mitochondrial membrane potential changes, profiling panel, cell-based, JC-1 fluorescence, 24 h, 100 nL compound (AID 1167); conditions: higher = more signal
[6] = basal 3T3-L1 adipocyte mitochondrial potential changes, profiling panel, cell-based, JC-1 fluorescence, 3T3-L1 adipocytes, 24 h, 100 nL compound (AID 1168); conditions: JC-1 mitochondrial fluorescence, higher = more signal, called active from +8 up or from −8 down
[7] = basal RPMI8226 mitochondrial membrane potential changes, profiling panel, cell-based, JC-1 fluorescence, 24 h, 100 nL compound (AID 1169); conditions: RPMI8226 myeloma, JC-1 mitochondrial potential fluorescence, higher = more signal
[8] = basal MM1S mitochondrial membrane potential changes, profiling panel, cell-based, JC-1 fluorescence, 24 h, 100 nL compound (AID 1170); conditions: higher = more signal
[9] = A549 lung cancer cell viability effects, profiling panel, resazurin fluorescence, 24 h, PK04 Diversity Set (AID 1171); conditions: higher = more signal, called active from +8 up or from −8 down
[10] = HepG2 liver cancer cell viability effects, profiling panel, resazurin fluorescence, 24 h, PK04 Diversity Set (AID 1172); conditions: higher = more signal
[11] = basal S. cerevisiae growth modulation, no modifier, primary screen, OD600, strain BY4716, 24 h, basal condition (AID 1173); conditions: OD600, 24 h, higher = more signal, called active from +8 up or from −8 down
[12] = MM1S myeloma cell viability, profiling panel, resazurin fluorescence, basal, 24 h, PK04 Diversity Set (AID 1174); conditions: higher = more signal, called active from +8 up or from −8 down;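 also: MM1S multiple myeloma cell line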
[13] = target: Dihydroorotate dehydrogenase (quinone), mitochondrial (Plasmodium falciparum (isolate 3D7)) (UniProt Q08210); test: PfDHODH enzyme inhibitors, primary screen, biochemical, C-terminal His tag, absorbance 600 nm (AID 1175); conditions: DCIP absorbance 600 nm, higher = more signal, called active from +8 up or from −8 down;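 also: recombinant parasite enzyme with a five histidine tag at its C terminus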
Sequence of Dihydroorotate dehydrogenase (quinone), mitochondrial (Plasmodium falciparum (isolate 3D7)) (Q08210 whole entry, looked up): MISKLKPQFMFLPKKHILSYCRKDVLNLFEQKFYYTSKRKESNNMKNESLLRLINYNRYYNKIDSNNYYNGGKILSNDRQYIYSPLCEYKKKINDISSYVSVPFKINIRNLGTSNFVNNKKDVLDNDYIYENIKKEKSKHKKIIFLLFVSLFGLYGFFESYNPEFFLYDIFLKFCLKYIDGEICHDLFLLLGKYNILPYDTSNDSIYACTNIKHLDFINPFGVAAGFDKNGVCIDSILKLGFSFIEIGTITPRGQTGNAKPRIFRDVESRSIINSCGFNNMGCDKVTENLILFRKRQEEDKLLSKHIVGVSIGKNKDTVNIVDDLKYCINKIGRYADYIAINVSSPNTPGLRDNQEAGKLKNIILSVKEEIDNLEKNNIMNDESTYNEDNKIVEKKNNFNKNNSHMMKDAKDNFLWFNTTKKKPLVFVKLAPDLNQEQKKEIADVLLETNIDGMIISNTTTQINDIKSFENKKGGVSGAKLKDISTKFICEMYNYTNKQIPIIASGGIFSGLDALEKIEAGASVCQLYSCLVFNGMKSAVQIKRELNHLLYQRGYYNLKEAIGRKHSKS

[14] = S. cerevisiae RM11-1a growth modifiers, primary screen, strain RM11-1a, OD600, basal, 24 h (AID 1177); conditions: OD600, 24 h, higher = more signal, called active from +8 up or from −8 down;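 also: cultures grown under basal conditions with no added stressor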
[15] = E. coli acrAB mutant growth effects, primary screen, E. coli filamentation inducers, strain DRC39, OD650, 24 h (AID 1178); conditions: higher = more signal, called active from +8 up or from −8 down;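 also: growth measured as culture turbidity by optical density at 650 nm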
[16] = E. coli acrAB mutant growth effects, primary screen, E. coli filamentation inducers, strain DRC39, OD650, 48 h (AID 1179);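 also: screen aims at cell division blockers that make cells filament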; conditions: E. coli DRC39 delta-acrAB growth, higher = more signal, called active from +8 up or from −8 down
[17] = RPMI8226 myeloma cell viability, profiling panel, resazurin fluorescence, basal, 24 h, PK04 Diversity Set (AID 1180); conditions: higher = more signal;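 also: RPMI8826 multiple myeloma cell line at 5000 cells per well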
[18] = target: E3 ubiquitin-protein ligase XIAP (Homo sapiens) (UniProt P98170); test: XIAP binders, primary screen, biophysical, small-molecule microarray, fluorescence 635 nm (AID 1181); conditions: small-molecule microarray binding, higher = more signal;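 also: score merges 667 nm emission and signal to noise over triplicate slides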
Sequence of E3 ubiquitin-protein ligase XIAP (Homo sapiens) (P98170 whole entry, looked up): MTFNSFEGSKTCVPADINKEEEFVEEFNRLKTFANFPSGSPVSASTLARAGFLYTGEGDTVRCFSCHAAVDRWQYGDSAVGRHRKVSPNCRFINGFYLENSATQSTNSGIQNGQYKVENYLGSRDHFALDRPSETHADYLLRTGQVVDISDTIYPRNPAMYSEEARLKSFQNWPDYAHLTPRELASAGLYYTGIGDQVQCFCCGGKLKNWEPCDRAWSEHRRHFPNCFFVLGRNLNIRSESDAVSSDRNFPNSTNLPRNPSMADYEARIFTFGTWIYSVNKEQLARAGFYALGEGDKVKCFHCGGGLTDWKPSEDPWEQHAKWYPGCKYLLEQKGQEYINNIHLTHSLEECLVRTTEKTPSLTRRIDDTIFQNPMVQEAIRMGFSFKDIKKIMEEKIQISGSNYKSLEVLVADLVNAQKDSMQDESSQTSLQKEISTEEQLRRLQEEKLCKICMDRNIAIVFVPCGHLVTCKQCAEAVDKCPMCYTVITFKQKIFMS

[19] = system: XIP peptide (Xip251-270) binding; test: small-molecule binders of XIP peptide, primary screen, biochemical, small-molecule microarray, fluorescence 635/667 nm, 0.1 µg/mL protein (AID 1182); conditions: fluorescent protein binding, 635 nm, higher = more signal, called active from +8 up or from −8 down
XIP peptide (Xip251-270) = test: small-molecule binders of XIP peptide, primary screen, biochemical, small-molecule microarray, fluorescence 635/667 nm, 0.5 µg/mL protein (AID 1183); conditions: small-molecule microarray binding, fluorescence 635 nm; higher = more signal

## C=CCC(OC(C)=O)[C@@H]1[C@@H](N(Cc2cccc3ccccc23)C(=O)c2cccc3ccccc23)c2cc(OCCCO)ccc2N1C(=O)Cc1ccc(OC)cc1 (stereo not given in full)
[1]
  z-score: 2.56
[2]
  z-score: 0.486
[3]
  z-score: 1.7
[4]
  z-score: -1.28
[5]
  z-score: 3.07
[6]
  z-score: 0.451 (inactive)
[7]
  z-score: 0.402
[8]
  z-score: 0.779
[9]
  z-score: -0.245 (inactive)
[10]
  z-score: 0.147
[11]
  z-score: -3 (inactive)
[12]
  z-score: 1.09 (inactive)
[13]
  composite z-score: 0.848 (inactive)
[14]
  z-score: -1.48 (inactive)
[15]
  z-score: 1.35 (inactive)
[16]
  z-score: 0.717 (inactive)
[17]
  z-score: 0.301
[18]
  composite z-score: 0.108
[19]
  composite z-score: 0.936 (inactive)
XIP peptide (Xip251-270)
  composite z-score: -0.314

## CCCNC(=O)[C@@H]1c2ccccc2C(=O)N(Cc2cc(C(F)(F)F)cc(C(F)(F)F)c2)[C@H]1c1ccc(CO)cc1
[1]
  z-score: 1.6
[2]
  z-score: 0.174
[3]
  z-score: -0.298
[4]
  z-score: -1
[5]
  z-score: 1.4
[6]
  z-score: -0.652 (inactive)
[7]
  z-score: 0.188
[8]
  z-score: 1.01
[9]
  z-score: 0.741 (inactive)
[10]
  z-score: 0.397
[11]
  z-score: -0.367 (inactive)
[12]
  z-score: 1.52 (inactive)
[13]
  composite z-score: 0.754 (inactive)
[14]
  z-score: 0.288 (inactive)
[15]
  z-score: 1.06 (inactive)
[16]
  z-score: -0.625 (inactive)
[17]
  z-score: 1.63
[18]
  composite z-score: -0.374
[19]
  composite z-score: 0.133 (inactive)
XIP peptide (Xip251-270)
  composite z-score: 0.219

## COCCCNC(=O)[C@@]1(Cc2ccccc2CN=[N+]=[N-])COC(c2ccc(OCCCO)cc2)=N1
[1]
  z-score: 1.08
[2]
  z-score: 0.501
[3]
  z-score: -2.46
[4]
  z-score: -0.77
[5]
  z-score: 0.287
[6]
  z-score: 1.33 (inactive)
[7]
  z-score: -0.724
[8]
  z-score: -0.376
[9]
  z-score: 0.616 (inactive)
[10]
  z-score: 1.8
[11]
  z-score: -1.66 (inactive)
[12]
  z-score: 0.0645 (inactive)
[13]
  composite z-score: -0.49 (inactive)
[14]
  z-score: 0.493 (inactive)
[15]
  z-score: 2 (inactive)
[16]
  z-score: 1.61 (inactive)
[17]
  z-score: 0.693
[18]
  composite z-score: -0.0525
[19]
  composite z-score: 1.94 (inactive)
XIP peptide (Xip251-270)
  composite z-score: 0.866

## CC(C)C[C@@H]1NC(=O)[C@H]2C[C@@H](C(=O)NCCCC[N+](C)(C)C)[C@@H](c3cccc(OCCO)c3)N2C1=O
[1]
  z-score: 0.753
[2]
  z-score: -0.131
[3]
  z-score: 0.0808
[4]
  z-score: -0.583
[5]
  z-score: 1.22
[6]
  z-score: 1.37 (inactive)
[7]
  z-score: -0.173
[8]
  z-score: 0.0969
[9]
  z-score: -0.474 (inactive)
[10]
  z-score: 0.417
[11]
  z-score: -0.553 (inactive)
[12]
  z-score: 0.932 (inactive)
[13]
  composite z-score: -30.9 (active)
[14]
  z-score: -0.915 (inactive)
[15]
  z-score: 0.709 (inactive)
[16]
  z-score: 0.569 (inactive)
[17]
  z-score: 0.33
[18]
  composite z-score: -0.0476
[19]
  composite z-score: 1.85 (inactive)
XIP peptide (Xip251-270)
  composite z-score: 0.705

## COc1ccc([Si](C)(C)[C@@H]2[C@@H](CCn3cc([C@H](O)c4ccccc4)nn3)O[C@]3(C(=O)N(C)c4c(Br)cc(C)cc43)[C@H]2C)cc1
[1]
  z-score: 1.49
[2]
  z-score: -4.5
[3]
  z-score: -2.72
[4]
  z-score: -4.42
[5]
  z-score: -1.11
[6]
  z-score: 2.39 (inactive)
[7]
  z-score: -1.06
[8]
  z-score: -1.2
[9]
  z-score: -2.49 (inactive)
[10]
  z-score: -3.66
[11]
  z-score: -1.39 (inactive)
[12]
  z-score: -8.35 (active)
[13]
  composite z-score: -0.973 (inactive)
[14]
  z-score: -2.42 (inactive)
[15]
  z-score: 2.5 (inactive)
[16]
  z-score: 2.83 (inactive)
[17]
  z-score: -6.23
[18]
  composite z-score: 0.382
[19]
  composite z-score: 0.512 (inactive)
XIP peptide (Xip251-270)
  composite z-score: 0.202

## CC(C)(C)OC(=O)CC[C@@]12N=C(c3ccc(OCCCO)cc3)O[C@@H]1c1ccccc1N(Cc1ccccc1)C2=O
[1]
  z-score: 1.87
[2]
  z-score: -0.186
[3]
  z-score: -1.9
[4]
  z-score: -3.34
[5]
  z-score: 0.624
[6]
  z-score: 1.69 (inactive)
[7]
  z-score: -0.778
[8]
  z-score: 1.44
[9]
  z-score: 0.345 (inactive)
[10]
  z-score: 0.375
[11]
  z-score: -0.075 (inactive)
[12]
  z-score: -0.0313 (inactive)
[13]
  composite z-score: 0.463 (inactive)
[14]
  z-score: 1.17 (inactive)
[15]
  z-score: 1.59 (inactive)
[16]
  z-score: 0.358 (inactive)
[17]
  z-score: 0.574
[18]
  composite z-score: -0.635
[19]
  composite z-score: 1.63 (inactive)
XIP peptide (Xip251-270)
  composite z-score: 0.693

## C=C(COC)/C(=C/C[C@H](OC(C)=O)c1ccc(CO)o1)c1cnc2ccccc2c1
[1]
  z-score: 0.788
[2]
  z-score: -0.957
[3]
  z-score: -1.42
[4]
  z-score: -0.182
[5]
  z-score: 0.117
[6]
  z-score: 0.411 (inactive)
[7]
  z-score: 0.624
[8]
  z-score: -0.271
[9]
  z-score: 0.445 (inactive)
[10]
  z-score: 0.441
[11]
  z-score: -1.24 (inactive)
[12]
  z-score: 1.04 (inactive)
[13]
  composite z-score: -7.31 (inactive)
[14]
  z-score: -0.819 (inactive)
[15]
  z-score: 1.48 (inactive)
[16]
  z-score: 0.383 (inactive)
[17]
  z-score: 0.981
[18]
  composite z-score: 0.292
[19]
  composite z-score: 1.5 (inactive)
XIP peptide (Xip251-270)
  composite z-score: 0.807

## CC(C)NC(=O)[C@@H]1c2ccccc2C(=O)N(Cc2cc(F)cc(C(F)(F)F)c2)[C@H]1c1ccc(CO)cc1
[1]
  z-score: 1.41
[2]
  z-score: 0.813
[3]
  z-score: 0.404
[4]
  z-score: 0.252
[5]
  z-score: 1.59
[6]
  z-score: -0.64 (inactive)
[7]
  z-score: -0.834
[8]
  z-score: 0.621
[9]
  z-score: 1.84 (inactive)
[10]
  z-score: 0.641
[11]
  z-score: -0.518 (inactive)
[12]
  z-score: 1.39 (inactive)
[13]
  composite z-score: -0.243 (inactive)
[14]
  z-score: -0.284 (inactive)
[15]
  z-score: 1.33 (inactive)
[16]
  z-score: 0.326 (inactive)
[17]
  z-score: 1.5
[18]
  composite z-score: -0.174
[19]
  composite z-score: 0.873 (inactive)
XIP peptide (Xip251-270)
  composite z-score: -1.01
